PubChem BioAssay (NCI)
This is part of a sample that, as a whole, favours compounds with a hit. Of some 83,000 tested, about 20% had one in any assay.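 Assay: single dose, 48 h. Readout: percent growth (0 = no net growth; negative = cell death). Active: <10.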 Values without a mark were called inactive. Activity calls are given as the source filed them.

These molecules were tested on MALME-3M melanoma (assay: NCI-60 one-dose screen, 48 h (100 = growth as untreated, 0 = no growth, -100 = all killed)). Settings: 10 µM unless noted.

SMILES	growth
COc1cc(C(=O)n2nc(N3CCN(C)CC3)c3cc(N)ccc32)cc(OC)c1OC	65.3%
O=C1N[C@@H]2NC(=[N+]3CCOCC3)N[C@@H]2N1	92.9%
N#Cc1c(N)nnn1Cc1cc(=O)oc2c1ccc1ccccc12	103%
COc1cc(OC)cc(C2=C3CC[C@@H]4[C@H](CC[C@]5(C)C(=O)CC[C@@H]45)C3=CC3C(O)c4cccnc4N4C(=O)COC234)c1 (stereo not given in full)	103%
C=C(C)[C@@H]1CC[C@]2(C(=O)N3CCN(C)CC3)CC[C@]3(C)[C@H](CC[C@@H]4[C@@]5(C)CC(=C/c6ccncc6)/C(=N/O)C(C)(C)[C@@H]5CC[C@]43C)[C@@H]12	87.4%
CN1CCN(Cc2ccc3c(NNC(=O)c4ccccc4)nc4cc(F)ccc4n23)CC1	23.5%
CCOC(=O)c1c2c(n3ccc(C)cc13)C(=O)c1ccccc1C2=O	103%
CCCC(=O)NC(c1ccc2c(c1)OCO2)c1ccc2cccnc2c1O (stereo not given)	13.4%
Cc1nc2sc(C(=O)Nc3ccccc3)c(N)c2cc1C(=O)c1ccccc1	68.3%
COC(=O)c1ccc2c(c1)C(=O)c1c-2n(CCCN)c(=O)c2cc([N+](=O)[O-])ccc12	-96.9% (active)
CO[C@]12C=C/C(=C(/C(=O)OCc3cccnc3)C(=O)CCCCCCCC[C@@]3(OC)C=C/C(=C(/C(=O)OCc4cccnc4)C(=O)CCCCCCCC1)O3)O2	-31.2% (active)
Brc1c2c(c(Br)c3ccccc13)CCCC2	108%
Cc1cc2c([nH]1)CSc1cc(S(=O)(=O)c3ccccc3)c(=O)[nH]c1-2	25.1% [100 µM]
CC1=C(Nc2ccc(N3CCN(C)CC3)cc2)C(=O)c2cncnc2C1=O	131%
CCCCCCC1(C)NCCO1 (stereo not given)	105%
C#CCOc1cccc(Nc2ncnc3ccc(NC(=O)CCl)cc23)c1	-76.3% (active)
COc1ccc(C(=O)C2C(c3ccc(OC)cc3)CN(C)C23C(=O)Nc2ccccc23)cc1 (stereo not given)	92.7%
CCN(CC)CCNC(=O)c1cn2ncnc(Oc3ccc(NC(=O)Nc4ccc(Cl)c(C(F)(F)F)c4)c(F)c3)c2c1C	-89.7% (active)
CC(=O)OCc1nc(C#N)c(N(C)C)o1	97.8%
CN[C@]12CC3(C=CC(=O)C=C3)O[C@@]1(Cc1ccc(OC)cc1)N(C)C(=O)N2	11.2%

SMILES	growth
C=C(CNCCc1ccc(O)cc1)[C@@H]1CC[C@]2(CO)CC[C@]3(C)[C@H](CC[C@@H]4[C@@]5(C)CCC(NCCO)C(C)(C)[C@@H]5CC[C@]43C)[C@@H]12 (stereo not given in full)	-90.6% (active)
O=C1/C(=C\c2cn(-c3ccccc3)nc2-c2ccc(-c3cccs3)cc2)CCc2ccccc21	65.4%
Cc1ccc(-c2nn(-c3ccccc3)cc2C=C2C(=O)ON=C2C(C)C)cc1	85.2%
CC/C(=C(/c1ccc(Cl)cc1)c1ccc(OCCN2CCCC2)cc1)c1ccc(OC)cc1	79.8%
Cc1c(-c2nc3ccc(F)cc3c(=O)[nH]2)c2ccccc2n1C	48.4%
COC1=CC(c2ccc[nH]2)=N/C1=C\c1[nH]c(C)c(C(=O)OCc2ccccc2)c1C	-76.7% (active)
COc1ccc(C/C(C)=C(/c2ccc(OCCN3CCCCC3)cc2)c2ccc(OC(=O)NCc3ccccc3)cc2)cc1	-87.3% (active)
CC(C)N1CN2C(=S)NC3C2N(C1)C(=S)N3C (stereo not given)	105%
CCCCN[C@H]1CC[C@@]2(C)[C@@H](CC[C@@]3(C)[C@H]2[C@H](O)C[C@H]2/C(=C(\CCC=C(C)C)C(=O)OC)[C@@H](OC(C)=O)C[C@@]23C)[C@@H]1C	96.9%
O=[N+]([O-])c1ccc(-c2nc(N3CCOCC3)c3c4c(sc3n2)CCCC4)cc1	89.2%
COc1cc(N2C(=O)[C@H](O)C2c2ccc(SC)cc2)cc(OC)c1OC (stereo not given in full)	71.7%
C#Cc1ccc(NC(=O)c2ccc(/C=C/C(=O)c3nccn3C)cc2)cc1	-38.4% (active)
Cc1nnc(NC(=O)c2nc(S(=O)(=O)Cc3ccc(F)cc3)ncc2Cl)s1	-12.9% (active)
Cc1ccccc1/C=C1\CN(C(=O)OC(C)(C)C)C/C(=C\c2ccccc2C)C1=O	73.7%
C[C@]12C=CC(=O)C=C1CCC1C2[C@@H](O)C[C@@]2(C)C1CC[C@]2(O)C(=O)COC(=O)CCC(=O)O (stereo not given in full)	94.8%
O=C(Cn1c2c(c3ccccc31)CCCC2)Nc1ccc(-c2nc3ccccc3s2)cc1	105%
Cc1cc(Cl)ccc1Nc1nc(C(F)(F)F)ccc1C(=O)N/N=C/c1ccc([N+](=O)[O-])cc1	-13.5% (active)
O=C(Nn1c2c(sc1=NCc1ccccc1)C(=O)c1ccccc1C2=O)c1cc2ccc1CCc1ccc(cc1)CC2	5.52% (active)
CC(C)c1ccc(COCc2cc(CN3CCCC3)c(O)c3ncccc23)cc1	8.44% (active)
Cn1cccc1C(=O)C1C(c2cccc([N+](=O)[O-])c2)C2C3CCCCC3CN2C12C(=O)Nc1ccc(Cl)cc12 (stereo not given)	68.1%
